# Screens from PubChem BioAssay.
# In the library only some 3.5% were active in any assay of this set; here they are far more common.
# FBW7 act – activators of human E3 ligase FBW7 | AlphaScreen FBW7–phospho-cyclin E peptide binding, activator screen | normalized activity (activation), % at 26.1 µM | actives 0.13% (n = 650,000) | AID 1259310; in the data active = normalized activity above about 1.9%;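 note: purified mutant Fbw7 with reduced substrate affinity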
# MITF primary – human MITF inhibition, primary screen; actives 0.91% (n = 650,000); AlphaScreen MITF homodimerization, bead proximity signal; O75030; inhibition, % at 2.6 µM; in the data active = inhibition above about 50%;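 note: 0% = vehicle wells with protein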
# Target sequence (O75030 whole entry, looked up): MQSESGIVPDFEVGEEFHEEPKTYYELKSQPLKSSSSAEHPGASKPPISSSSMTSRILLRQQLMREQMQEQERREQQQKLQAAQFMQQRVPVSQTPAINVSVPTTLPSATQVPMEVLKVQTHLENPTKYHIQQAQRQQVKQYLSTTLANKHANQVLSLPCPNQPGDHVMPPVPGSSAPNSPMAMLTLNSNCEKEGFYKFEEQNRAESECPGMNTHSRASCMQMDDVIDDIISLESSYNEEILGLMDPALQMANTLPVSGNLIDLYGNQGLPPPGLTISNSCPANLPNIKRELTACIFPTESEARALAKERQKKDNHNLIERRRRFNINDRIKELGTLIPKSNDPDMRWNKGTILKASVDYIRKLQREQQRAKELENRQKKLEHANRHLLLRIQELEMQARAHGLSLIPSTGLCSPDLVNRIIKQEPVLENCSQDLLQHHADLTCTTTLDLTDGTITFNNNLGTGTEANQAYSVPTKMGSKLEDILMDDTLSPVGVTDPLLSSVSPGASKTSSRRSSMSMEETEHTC
# TEAD-YAP inh – TEAD-YAP interaction inhibition. HEK-TIYL cells, TEAD-Gal4/YAP UAS-luciferase luminescence. inhibition, % at 9.12 µM. actives 1.4% (n = 640,000). AID 1259422; in the data active = inhibition above about 32%;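 note: 0% = median of test compound wells and 100% = reference inhibitor wells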
# GPR151 ag – activators of human GPR151; Q8TDV0; PathHunter beta-arrestin GPR151 cells, luminescence; activation, % at 11.2 µM; actives 1% (n = 650,000); AID 1508602; in the data active = activation above about 4.9%;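 note: 0% = median of compound wells and 100% = cells with positive control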
# Active calls of the source: *; ! = repeats disagree.
SMILES,FBW7 act,MITF primary,TEAD-YAP inh,GPR151 ag
CCOc1ccc(OCCOCCN2CCOCC2)cc1,0.4,49.3,2.6,-1.5
NC(=O)c1c(Cl)nsc1S(=O)(=O)Cc1ccccc1,-0.1,-1.1,45.5*,-2.3
O=C(O)c1cc(N/N=C/c2ccccn2)ccc1Cl,-0.3,-1.0,-61.6,-2.1
Oc1c(C(c2cccnc2)N2CCCCC2)ccc2cccnc12 (centres undefined),-0.3,92.3*,13.7,0.2
COc1cc(C(=O)N/N=C(\C)Cc2ccccc2)cc(OC)c1OC,-0.1,12.0,58.4*,-0.3
CCOC(=O)c1[nH]c(C)c(C(=O)OCC(=O)Nc2sccc2C(N)=O)c1C,0.0,-6.3,32.3*,1.6
NC(=O)c1ccccc1Nc1cc(Oc2ccccc2F)ncc1C(F)(F)F,-0.4,-1.8,-1.4,3.0
CN(C)c1cccc(Nc2nc3ccc(C(=O)NCc4cccnc4)cc3s2)c1,0.1,-6.3,-44.3,-1.3
COc1cccc(C(=O)Nc2nnc(C3=COCCO3)o2)c1OC,0.0,13.3,3.8,0.4
O=C(c1cccc(Cl)c1)N1CCN(Cc2ccc(Cl)cc2)CC1,0.1,31.7,-2.9,2.7
CCOC(=O)c1[nH]c(C)c(C(=O)c2cc(F)ccc2F)c1C,-0.1,3.8,44.5*,0.7
CCCN1CCCC(c2[nH]ncc2-c2cccc(F)c2)C1 (centres undefined),0.3,6.5,-3.2,-0.2
O=C(NCc1cccnc1)C1CCN(c2ccc(NC3CCN(Cc4ccccc4)CC3)nn2)CC1,-0.1,-9.4,12.5,0.0
O=C(NC1CC1)c1ccc2cncc(-c3ccsc3)c2n1,-0.1,11.2,71.2*,-1.5
COc1cccc(/C(O)=C(\C#N)c2nc3ccccc3[nH]2)c1,0.0,4.4,-19.5,-1.5
Cc1nc(NC(=O)c2c(Cl)cccc2Cl)sc1C(=O)N(C)C,0.1,12.1,-3.2,1.1
O=C(Nc1ccc(O)cc1)c1ccccc1Br,0.4,-0.7,75.7*,-0.2
CS(=O)(=O)c1cnc(-c2ccncc2)nc1-c1ccc(C(F)(F)F)cc1,0.4,8.2,-4.8,-2.1
O=C1C(Cl)=C(Nc2ccc(I)cc2)C(=O)N1c1ccccc1,-0.1,-16.8,-0.2,-1.6
COc1ccc(-c2cc(C(F)(F)F)n3nc(C(=O)NC(C)(C)CC(C)(C)C)cc3n2)cc1OC,0.1,-7.9,-10.7,-0.9
Cc1nc(C)n(-c2ccc(Nc3nccc(-c4cncc5ccccc45)n3)cc2)n1,0.9,17.3,80.9*,-1.0
CC1(C)N=C(Nc2ccccc2)SC1=N,0.0,1.9,5.4,0.0
O=C(NCc1cccnc1)/C(=C\c1ccc(Br)cc1)S(=O)(=O)c1ccccc1,-0.1,-5.1,85.6*,-0.5
OCCNc1nc(Nc2ccncn2)nc2c1ncn2Cc1ccc(C(F)(F)F)cc1,3.1*,16.9,-12.0,-0.9
COc1ncccc1C(=O)N1CCC(C2(CCCc3ccccc3)NC(=O)NC2=O)CC1 (centres undefined),-0.3,-7.4,-3.0,0.2
SMILES,FBW7 act,MITF primary,TEAD-YAP inh,GPR151 ag
COc1ccc(NC(=O)Nc2c3ccccc3nc(=O)n2Cc2ccccc2)cc1,-0.1,-7.3,-15.3,-1.5
CCN(Cc1ccccc1)S(=O)(=O)c1c[nH]c(=O)[nH]c1=O,0.0,5.8,-0.2,-1.2
O=S(=O)(NCC1CCCO1)c1ccc(Br)cc1 (centres undefined),0.0,13.8,1.0,-1.2
COc1ccc(C(NC(=O)Cc2ccccc2)c2ccc3cccnc3c2O)cc1OC (centres undefined),-1.6,24.3,90.1*,0.6
COc1ccc(C(=O)Nn2c(SCC(=O)N3CCN(c4ccccc4)CC3)nc3ccccc3c2=O)cc1,0.2,-5.0,76.8*,1.4
NC(=S)/N=C1\CCN(c2cccc(C(F)(F)F)c2)N1,-0.1,-3.8,35.4*,-0.8
COc1cc(Nc2ncc(C)c(NCCCN3CCCC3=O)n2)cc(OC)c1OC,0.6,-12.3,-17.9,-1.6
O=C(COc1ccc(F)cc1)Nc1ccc2c(c1)C(=O)NCCO2,0.0,8.5,41.5*,0.6
COc1ccccc1C1CN(CC(=O)N(C)C(C)c2nccs2)Cc2ccccc2O1 (centres undefined),0.1,-7.5,-1.7,-1.3
O=C(O)/C=C\C(=O)N(C1CCCCC1)C1CCCCC1,0.9,13.6,5.7,0.9
Cc1cc2c(NC3CCCN(C(=O)C(O)c4ccc(Cl)cc4)C3)cccc2nn1 (centres undefined),-1.5,55.8*,6.0,-0.2
OCCCc1nc2ccc(Cc3ccc4nc(CCCO)[nH]c4c3)cc2[nH]1,0.1,8.0,11.1,-0.1
O=C(N1CCCCC1)n1nnc2ccccc21,0.6,1.7,74.8*,-0.5
COc1ccc(C(=O)Nc2ccc3c4c(cccc24)CC3)cc1,0.2,11.1,-47.4,0.7
CNC(=O)/C(C#N)=C\c1cc(C)n(-c2ccc(Br)cc2)c1C,-0.1,0.6,32.0*,-1.0
